# Screening data from PubChem.
# PLK1 PBD inh: inhibitors of human PLK1 polo-box domain binding | P53350 | Plk1 PBD binding of FITC phosphopeptide, fluorescence polarization | Potency, µM, hits mostly inhibitors | actives 2.8% (n = 360,000) | AID 720504; note: series mostly up to about 57 µM; nearly all actives have a fitted effect of over 65% in size
# RORg inh: blocks mouse ROR gamma transcriptional activity; Drosophila S2 Gal4-RORgamma UAS-luciferase reporter, 20 h; Potency, µM (doses to about 53.6 µM), actives largely listed as inhibitors; actives 5.4% (n = 310,000); AID 2551; P51450; note: nearly all actives have a fitted effect of over 60% in size
#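 In this cell-based reporter format, copper sulfate (700 uM final) drives Gal4–ROR gamma fusion expression from a metallothionein promoter in Drosophila Schneider cells; compounds preincubated 1 hr, reporter read after 20 hr at ambient temperature.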
# VP16 counter: inhibits Gal4-VP16 luciferase reporter, ROR gamma counter-screen | Drosophila S2 Gal4-VP16 UAS-luciferase, luminescence, 20 h | actives 3.5% (n = 310,000) | Potency, µM (series often up to 53.6 µM), most hits filed as inhibitors;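 note: Gal4-VP16 expression switched on by copper sulfate through the metallothionein promoter; nearly all actives have a fitted effect of over 50% in size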
# Sfp inh: Sfp phosphopantetheinyl transferase inhibition. Q9F4F7. Biochemical Sfp PPTase activity, qHTS. Potency, µM, hits mostly inhibitors. actives 3.5% (n = 310,000). AID 1490;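 note: the enzyme is Sfp with the accession as filed and its product quenches rhodamine fluorescence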
#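 Fluorescence-quenching assay: 15 nM Sfp-PPTase preincubated 15 min at room temperature with compound, then 5 uM rhodamine-CoA and 12.5 uM BHQ-2-labelled YbbR peptide added. Fluorescence (ex 525/em 598 nm) read at start and after 30 min; difference gives rate.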
# ALDH1A1 block: ALDH1A1 (human) enzyme inhibition | P00352 | Purified ALDH1A1, NADH fluorescence, propionaldehyde substrate | Potency, µM (highest dose often 75.3 µM), usual class: inhibitors | actives 7.3% (n = 220,000) | AID 1030; active = well fitted inhibition curve with a large enough effect, not every such curve was filed as active; inconclusive = small, poorly fitted or top-dose-only effect, or another doubt; inactive = no such curve, though single readings can be large or run the other way
# Target sequence (P00352 whole entry, looked up): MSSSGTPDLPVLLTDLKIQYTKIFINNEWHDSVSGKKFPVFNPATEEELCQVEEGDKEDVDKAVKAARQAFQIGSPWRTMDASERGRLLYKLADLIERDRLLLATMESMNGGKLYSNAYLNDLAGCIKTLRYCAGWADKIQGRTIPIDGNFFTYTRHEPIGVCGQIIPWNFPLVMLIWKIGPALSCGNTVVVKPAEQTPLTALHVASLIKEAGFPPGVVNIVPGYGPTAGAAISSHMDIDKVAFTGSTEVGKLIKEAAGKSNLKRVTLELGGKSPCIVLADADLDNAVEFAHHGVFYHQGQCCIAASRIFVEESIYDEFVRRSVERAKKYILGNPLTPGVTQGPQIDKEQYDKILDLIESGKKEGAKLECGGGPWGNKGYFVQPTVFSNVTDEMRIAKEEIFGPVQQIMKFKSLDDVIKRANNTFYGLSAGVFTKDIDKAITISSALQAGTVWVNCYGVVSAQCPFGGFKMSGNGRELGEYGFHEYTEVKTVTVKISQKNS
# Numbers stand for hits; – = inactive; ? = inconclusive; · = not tested or not shown; ! = not confirmed by another sample; [ ] = remark or other dose. Sampled rows, rich in hits. Any-hit rate of the full collection: about 12%. Unless noted, calls come from the whole dose curve; as a rule, active = well fitted curve in the direction sought with a large enough effect; inconclusive = small, poorly fitted or top-dose-only effect, or another doubt; inactive = no such curve, though single readings can be large; an effect the other way counts as inactive or inconclusive.
SMILES,PLK1 PBD inh,RORg inh,VP16 counter,Sfp inh,ALDH1A1 block
c1ccc(-c2noc(CSc3nnnn3C3CCCCC3)n2)cc1,–,?,?,–,3.2µM
COCCn1c(=O)c(-c2ccccc2)nc2cnc(Oc3cccc(Cl)c3)nc21,·,–,–,–,?
CCN(CC)CCSc1nnc2c3ccccc3n(CCc3ccccc3)c2n1,–,–,–,–,·
Cn1c(N)c(C(=O)Nc2c(Cl)cccc2Cl)sc1=S,–,–,–,–,·
FC(F)(F)c1ccccc1-c1nc(NC2CC2)c2ccccc2n1,·,–,–,–,–
Cc1ccc(-c2nsc3c(N4CCC(C(N)=O)CC4)ncnc23)cc1,–,?,0.631µM,–,–
O=C(Cn1cnc2ccccc2c1=O)c1cccs1,–,–,–,–,–
C/C(=N\NC(=O)c1cccc(N/N=C(\C)c2ccc([N+](=O)[O-])cc2)c1)c1ccc([N+](=O)[O-])cc1,–,–,–,–,·
COCCNc1nc(NCc2cc(-c3ccc(OC)cc3)no2)c2sccc2n1,–,·,·,·,·
COc1ccc(C(=O)N2CCN(c3nc4cc(C)cc(C)c4cc3C#N)CC2)cc1,–,·,·,·,·
Cc1ccc(O)c(NC(=S)NC(=O)c2ccccc2Cl)c1,–,3.5µM,13µM,–,?
Cc1sc(NC(=O)/C=C/c2ccc(C(C)C)cc2)c(C#N)c1C,–,–,–,–,?
COCCCNC(=O)c1ccc2c(=O)n(Cc3ccc4c(c3)OCO4)c(=S)[nH]c2c1,–,–,?,–,–
CCCC(=O)N1CCN(c2ccc(NC(=S)NC(=O)c3cccc(C)c3)cc2)CC1,–,?,?,–,20µM
Cn1cccc1C(=O)NC(=O)COC(=O)c1ccc(O)cc1,–,–,–,–,3.2µM
COc1ccccc1CN1CCCC2(CCN(C(=O)c3cccc(F)c3)CC2)C1,·,–,–,–,–
O=c1c2cn[nH]c2[nH]c(=S)n1-c1cccc2ccccc12,–,–,–,–,–
CC1CCN(C(=O)c2cc3c(ccc4ccccc43)o2)CC1,–,4.5µM,10µM,–,·
CCCCNC(=O)c1sc(=S)n2c1[nH]c(=O)c1ccccc12,26.7µM,–,–,–,?
Cn1nc(-c2ccc(C(=O)Nc3ccc(F)cc3)cc2)c2ccccc2c1=O,–,?,?,–,?
O=C(OCc1ccccc1)N1CCC2CC1c1cc(-c3cc4ccccc4o3)ccc12 (stereo not given),–,·,·,·,·
Cc1ccc(C(=O)N/N=C\c2cccn2C)cn1,–,11µM,?,–,–
Cc1cc(C)cc(N=Cc2[nH]c3ccc(Br)c(Cl)c3c2O)c1,–,–,?,–,7.9µM
O=C1C=C(Nc2ccccc2O)c2ccccc2C1=O,–,?,10µM,?,–
O=C1NN(c2ccc(F)cc2)C(=O)/C1=C/c1cccs1,–,–,–,–,25µM
SMILES,PLK1 PBD inh,RORg inh,VP16 counter,Sfp inh,ALDH1A1 block
COC(=O)C1=C(C)NC(=S)NC1c1ccc(OC(=O)c2ccco2)cc1 (stereo not given),–,–,–,–,?
COc1ccc(CCNc2nc(=S)[nH]c3cc(OC)c(OC)cc23)cc1OC,–,10µM,?,–,–
CCCN1CCN(C(=O)c2oc3ccccc3c2NC(=O)COc2ccc(OC)cc2)CC1,–,–,–,–,·
O=C(Nc1nccs1)c1cc2c(s1)CCCCC2,–,–,7.9µM,–,?
CC(=O)Nc1sc2c(c1C(=O)N1CCOCC1)CCCCC2,?,–,–,–,?
COc1ccc(OC)c(C(=O)/C=C/c2ccccc2C(F)(F)F)c1,–,13µM,?,–,–
CCCCCSc1nc2c(cnn2-c2ccccc2)c(=O)[nH]1,–,–[0.365 µM],·,–,–
CC(C)(C)C(=O)NC(=S)NNC(=O)c1sc2ccccc2c1Cl,–,0.631µM,0.562µM,–,?
COc1ccccc1OCC(=O)NNc1c2ccccc2nc2ccccc12,–,1.6µM,0.79µM,–,·
CCc1nc2ccc(C(=O)NCCCn3ccnc3)cn2c1N(C)CCCc1ccccc1,–,·,·,·,·
COCc1ccc(CN2CCC(n3nccc3NC(=O)CCOc3ccccc3)CC2)o1,–,8.91µM,?,–,·
C/C(CC(=O)Nc1cc(Cl)ccc1Cl)=N\NC(N)=S,–,5.6µM,20µM,35µM,13µM
Cc1ccnc(NC(=S)NC(=O)/C=C/c2ccc(Cl)cc2)c1,–,14µM,13µM,–,–
OC1OC[C@H](O)[C@@H](O)[C@@H]1O (stereo not given in full),·,–,–,–,·
O=c1oc2cc(O)ccc2cc1S(=O)(=O)c1ccccc1,–,–,–,–,·
CCOC(=O)c1ccccc1NC(=O)c1cn(CC)c2nc(C)ccc2c1=O,27µM,11µM,?,–,?
CCOC(=O)c1c(C)n(C)c2ccc(OC(C)=O)cc12,–,–,–,–,–
COc1cc(OC)cc(C(=O)NC(=S)Nc2ccc3oc(=O)ccc3c2)c1,?,–,–,–,·
C/C(CC(=O)Nc1ccc(Cl)cc1C(F)(F)F)=N\NC(=O)c1cccs1,–,–,?,–,·
COc1c(-c2ccc(O)c(O)c2)oc2cc(O)cc(O)c2c1=O,–,?,11µM!,–,–
Cc1ccc2nc(-c3ccc4c(c3)OCCO4)cn2c1,–,0.4µM,1.1µM,–,·
Cn1cc(C(=O)c2ccc(Cl)cc2Cl)cc1C(=O)N/N=C(\N)COc1cccc(C(F)(F)F)c1,–,2.24µM,2µM,–,–
O=S(=O)(c1ccc(C2=CSC3=NCCN23)cc1)N1CCOCC1,–,–,–,56µM,16µM
CC1=NN(C(=O)c2cccc(Cn3nc(C)c([N+](=O)[O-])c3C)c2)C(O)(C(F)(F)F)C1 (stereo not given),–,3.2µM,7.1µM,–,–
COc1ccc(/C=N/Nc2ncnc3c2[nH]c2ccccc23)c(OC)c1OC,–,–,–,–,–
SMILES,PLK1 PBD inh,RORg inh,VP16 counter,Sfp inh,ALDH1A1 block
O=[N+]([O-])c1ccc(N2CCCCC2)cc1N1CCOCC1,–,–,–,–,–
Cc1ccc(C(=O)Cc2ccccc2)o1,–,·,·,·,·
Cc1ccc2c(c1)CCCN2S(=O)(=O)c1cccc(C(=O)Nc2ccccc2C(=O)O)c1,19µM,·,·,·,·
Cc1ccc(-n2nnnc2SCC(=O)NNC(=O)c2ccco2)c(C)c1,–,–,–,–,?
Cc1cc(C)cc(S(=O)(=O)Cc2noc(C(=O)NCc3ccccc3)c2C(=O)NCc2ccccc2)c1,–,·,·,·,·
O=C(COc1ccc(Cl)cc1)c1ccc(O)cc1O,–,0.16µM,1.4µM,–,·
CCC(/C=C1\Sc2ccc(OC)cc2N1CC)=C\c1sc2ccc(OC)cc2[n+]1CCCS(=O)(=O)[O-],?,–,?,50µM,1.3µM
NC(c1csc(Nc2cc(NCCCO)ncn2)n1)c1ccccc1Cl (stereo not given),–,·,·,·,·
COc1ccc(/C=N/c2oc(-c3ccccc3)cc2C#N)cc1OC,?,–,?,79µM,?
